Measured values reported in PubChem BioAssay (NCATS).
Records with an inconclusive call do not appear. A call without a number means that no potency is given here. The source made the active and inactive calls. Unless noted, the call rests on the fitted dose curve; in most records, active means well fitted curve in the direction sought with a large enough effect; inconclusive means small, poorly fitted or top-dose-only effect, or another doubt; inactive means no such curve, though single readings can be large; an effect the other way counts as inactive or inconclusive.

Assays:
[1] = Cell Viability - SK-N-SH (AID 435; calls by dose curve; further: potency means the concentration at half of the fitted maximal effect); conditions: SK-N-SH neuroblastoma cell viability qHTS
In short: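 qHTS cytotoxicity: CellTiter-Glo ATP luminescence after 40 h compound exposure of human neuroblastoma SK-N-SH cells at 37 °C. AC50 derived by Hill-equation fitting, with DMSO as basal and 100 uM tamoxifen as full inhibition.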

[2] = Cellular Toxicity (caspase-3) HUV-EC-C (AID 656); conditions: HUV-EC-C cells, caspase-3 activation (apoptosis), vehicle = 0, 100 µM tamoxifen = 100%; series mostly up to 92.2 µM
In short: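 Luminescent Caspase-Glo 3/7 readout after 16 h, 37 °C compound exposure of HUV-EC-C endothelial cells, 1000 per well, complete medium. AC50 derived by Hill fitting, with DMSO as baseline and 100 uM tamoxifen as full activation.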

[3] = Cellular Toxicity (caspase-3) H-4-II-E (AID 663); conditions: H-4-II-E rat hepatoma; Potency: caspase-3 activation; series mostly up to 92.2 µM;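 further: cells exposed to compound for 16 hr before readout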
In short: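 H-4-II-E rat hepatoma, 1500 cells/well, 5 hr settle at 37 °C; compound 16 hr, 37 °C, complete medium; Caspase-Glo 3/7, 20 min RT; luminescence. DMSO = 0%, 100 uM tamoxifen = 100%; Hill-equation AC50.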

[4] = MultiTox-Fluor Cytotoxicity Assay - LYMP1-002 - Dead Cells (AID 960); conditions: LYMP1-002 lymphoblastoid cells, dead-cell protease fluorescence; series mostly up to 46.1 µM; further: nearly all actives have a fitted effect of over 60% in size
In short: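 Readout: fluorescence at 485/520 from cell-impermeant bis-AAF-R110 cleaved by proteases leaking from damaged cells. LYMP1-002 lymphoblastoid line, 16 hr compound treatment at 37 C, concentration-response in qHTS format; Hill-equation AC50 values.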

[5] = Cell Viability - LYMP2-005 (AID 967); conditions: LYMP2-005 lymphoblastoid cell viability; series mostly up to 92.2 µM; further: potency means the concentration at half of the fitted maximal effect
In short: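 LYMP2-005 human lymphoblastoid cells (2500/well) were treated with compounds for 24 h at 37 C. Intracellular ATP was then measured by CellTiter-Glo luminescence after 30 min at room temperature. AC50 values came from Hill-equation fits of qHTS concentration-response data.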

[6] = Cell Viability - LYMP2-013 (AID 970); conditions: LYMP2-013 lymphoblastoid cells viability; series mostly up to 92.2 µM; further: nearly all actives have a fitted effect of over 55% in size
In short: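 CellTiter-Glo luminescence (cellular ATP) read after 30 min at RT. Cells: human lymphoblastoid line, 2500/well, 24 hr compound exposure at 37 C. Tetraoctylammonium bromide positive control; AC50 via standard Hill fit of qHTS titrations.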

[7] = Cell Viability - LYMP2-025 (AID 976); conditions: LYMP2-025 lymphoblastoid cell viability; series mostly up to 92.2 µM
In short: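 CellTiter-Glo luminescence (cellular ATP) after 24 h compound exposure at 37 C; LYMP2-025 human lymphoblastoid cells, 2500/well, complete medium. Tetraoctylammonium bromide positive control. AC50 by Hill equation fit of qHTS concentration-response.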

[8] = Cell Viability - LYMP2-007 (AID 979); conditions: LYMP2-007 lymphoblastoid cell viability; series mostly up to 92.2 µM;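 further: cells exposed to compound for 24 h before reading; nearly all actives have a fitted effect of over 60% in size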
In short: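 qHTS cytotoxicity: 2500 cells/well, 5 hr 37 C settle, compound 24 hr 37 C, CellTiter-Glo 30 min RT, luminescence. Decrease in ATP = toxicity. AC50 by standard Hill equation; tetraoctylammonium bromide positive control.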

[9] = Cell Viability - LYMP2-014 (AID 983); conditions: LYMP2-014 lymphoblastoid cells, viability qHTS; series mostly up to 92.2 µM; further: nearly all actives have a fitted effect of over 50% in size
In short: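 2500 cells/well, 5 hr 37 C; cpd 24 hr 37 C, complete medium; CellTiter-Glo 30 min RT, luminescence; ATP loss = toxicity; AC50 via Hill eqn; tetraoctylammonium bromide positive control.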

[10] = Cell Viability - LYMP2-018 (AID 985); conditions: LYMP2-018 lymphoblastoid cells, viability (qHTS); series mostly up to 92.2 µM; further: nearly all actives have a fitted effect of over 50% in size
In short: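 2500 cells/well; 5 hr 37 C; cmpd 24 hr 37 C, complete medium; CellTiter-Glo 30 min RT; luminescence. Tetraoctylammonium bromide positive control. AC50 via Hill fit.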

[11] = Cell Viability - LYMP2-022 (AID 987); conditions: LYMP2-022 lymphoblastoid cell viability; series mostly up to 92.2 µM; further: nearly all actives have a fitted effect of over 55% in size
In short: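 Luminescent ATP read-out (CellTiter-Glo, 30 min, RT) after 24 hr, 37 C compound exposure of 2500 human lymphoblastoid cells/well in complete medium. Cytotoxicity taken as concentration-dependent ATP loss; AC50 from standard Hill equation.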

[12] = Cell Viability - LYMP2-024 (AID 988); conditions: LYMP2-024 lymphoblastoid cell viability; series mostly up to 92.2 µM; further: nearly all actives have a fitted effect of over 60% in size
In short: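 ATP-based luminescence (CellTiter-Glo, 30 min RT) after 24 h compound exposure at 37 C of 2500 lymphoblastoid cells/well; decrease in ATP taken as cytotoxicity. qHTS concentration-response fitted to standard Hill equation for AC50.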

[13] = qHTS assay for small molecule agonists of retinoid X receptor alpha signaling (AID 588544); conditions: HEK293T RXRa-UAS-bla, beta-lactamase reporter, 18 h; 530 nm emission
[14] = molecular target: Thyroid hormone receptor beta (Homo sapiens) (UniProt P10828); experiment: qHTS assay for small molecule agonists of thyroid hormone receptor beta signaling (AID 588545; calls by dose curve); conditions: TR-UAS-bla GripTite HEK 293, beta-lactamase ratio, agonist mode, 18 h; series mostly up to 76.7 µM
In short: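 In this cell-based screen, titrated compounds act on HEK 293 cells held in medium with 2% charcoal/dextran FBS, NEAA and pyruvate for 18 hrs at 37 C. Responses are expressed relative to T3 (10 nM) as 100% and basal DMSO as 0%.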

[15] = qHTS assay for small molecule antagonists of retinoid X receptor alpha signaling (AID 588546); conditions: HEK293T RXRa-UAS-bla, beta-lactamase ratio, antagonist mode; measured here: W530 green channel, cytotoxicity proxy;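 further: cells stimulated with 9-cis-retinoic acid as agonist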
In short: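 Beta-lactamase reporter inhibition, read as CCF4 fluorescence ratio (ex 405, em 460/530 nm) after 2 h at RT. HEK293T UAS-bla cells, 2500/well, were stimulated with 9-cis-RA at 500 or 100 nM final alongside test compound for 18 h at 37 C.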

[16] = molecular target: Thyroid hormone receptor beta (Homo sapiens) (UniProt P10828); experiment: qHTS assay for small molecule antagonists of thyroid hormone receptor beta signaling (AID 588547; active means well fitted inhibition curve with a large enough effect in the signal ratio, with a control signal flat, not every such curve was filed as active; the % refers to the signal ratio;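 further: cells stimulated with 0.4 nM T3 agonist during compound exposure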); conditions: TR-UAS-bla HEK293, beta-lactamase ratio, antagonist mode, 18 h
In short: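 TR-UAS-bla GripTite HEK293 cells in 2% charcoal/dextran FBS medium; compounds 0.59 nM to 92 uM with T3 at 0.4nM final, 18 h at 37 C. Beta-lactamase read by CCF4 fluorescence (460/530 nm); Hill fits gave IC50 and efficacy.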

[17] = molecular target: Tumor necrosis factor (Homo sapiens) (UniProt P01375); experiment: qHTS assay to identify small molecules that stimulate Tumor Necrosis Factor-alpha (TNF-alpha) secretion (AID 651757; active means well fitted curve in the direction sought with a large enough effect in the signal ratio; the % refers to the signal ratio); conditions: Human cells, HTRF 665/615 ratio; series mostly up to 92.2 µM
In short: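 THP-1 cells, 3000/well; compound 17 hrs, 37 C; add cryptate/XL665 anti-TNF-alpha antibody pair; 3 hr RT; TR-FRET (HTRF) read of secreted TNF-alpha. Quantitative HTS format.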

[18] = qHTS assay for cell viability of HEK293 cells (AID 743288); conditions: ATP luminescence (CellTiter-Glo), 18 h, stronger effect = lower value; further: nearly all actives have a fitted effect of over 50% in size
In short: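 Readout is luciferase-coupled ATP content (CellTiter-Glo luminescence, 30 min room temperature) as a measure of metabolically competent cells. Parental HEK293 cells were plated 5 h or more before compound addition, then treated 18 h at 37 C.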

[19] = molecular target: Nuclear receptor subfamily 1 group I member 2 (Rattus norvegicus) (UniProt Q9R1A7); experiment: qHTS assay for small molecule activators of the rat pregnane X receptor (rPXR) signaling pathway (AID 651751; call rule not given here); conditions: rPXR reporter cells, luciferase (One-Glo), 24 h
[20] = Cell Viability - LYMP2-004 (AID 966); conditions: LYMP2-004 lymphoblastoid cell viability, qHTS; series mostly up to 92.2 µM; further: nearly all actives have a fitted effect of over 65% in size
In short: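 Luminescent ATP read-out (CellTiter-Glo, 30 min RT) after 24 hr compound exposure at 37 C; 2500 lymphoblastoid cells/well, complete medium. Decrease in ATP = cytotoxicity; AC50 from standard Hill model.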

Sequence of Thyroid hormone receptor beta (Homo sapiens) (P10828 whole entry, looked up): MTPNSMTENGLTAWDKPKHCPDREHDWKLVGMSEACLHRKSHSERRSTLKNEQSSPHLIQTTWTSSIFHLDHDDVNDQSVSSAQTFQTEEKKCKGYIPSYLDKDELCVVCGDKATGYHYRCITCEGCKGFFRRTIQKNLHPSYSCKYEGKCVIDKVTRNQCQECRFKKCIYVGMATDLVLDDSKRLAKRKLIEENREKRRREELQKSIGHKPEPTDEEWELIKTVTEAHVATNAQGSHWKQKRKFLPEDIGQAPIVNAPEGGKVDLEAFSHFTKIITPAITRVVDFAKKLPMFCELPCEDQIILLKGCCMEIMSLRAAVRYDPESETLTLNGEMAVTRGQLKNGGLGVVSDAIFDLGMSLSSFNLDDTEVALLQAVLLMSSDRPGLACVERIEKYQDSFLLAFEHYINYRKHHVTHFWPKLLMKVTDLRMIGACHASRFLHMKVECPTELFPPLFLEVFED
Sequence of Tumor necrosis factor (Homo sapiens) (P01375 whole entry, looked up): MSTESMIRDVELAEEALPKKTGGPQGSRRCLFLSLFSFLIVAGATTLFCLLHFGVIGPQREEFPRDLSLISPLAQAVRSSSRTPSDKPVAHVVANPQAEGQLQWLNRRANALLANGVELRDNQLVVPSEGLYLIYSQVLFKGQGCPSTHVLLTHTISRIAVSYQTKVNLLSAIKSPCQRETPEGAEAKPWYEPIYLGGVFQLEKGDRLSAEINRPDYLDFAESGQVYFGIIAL
Sequence of Nuclear receptor subfamily 1 group I member 2 (Rattus norvegicus) (Q9R1A7 whole entry, looked up): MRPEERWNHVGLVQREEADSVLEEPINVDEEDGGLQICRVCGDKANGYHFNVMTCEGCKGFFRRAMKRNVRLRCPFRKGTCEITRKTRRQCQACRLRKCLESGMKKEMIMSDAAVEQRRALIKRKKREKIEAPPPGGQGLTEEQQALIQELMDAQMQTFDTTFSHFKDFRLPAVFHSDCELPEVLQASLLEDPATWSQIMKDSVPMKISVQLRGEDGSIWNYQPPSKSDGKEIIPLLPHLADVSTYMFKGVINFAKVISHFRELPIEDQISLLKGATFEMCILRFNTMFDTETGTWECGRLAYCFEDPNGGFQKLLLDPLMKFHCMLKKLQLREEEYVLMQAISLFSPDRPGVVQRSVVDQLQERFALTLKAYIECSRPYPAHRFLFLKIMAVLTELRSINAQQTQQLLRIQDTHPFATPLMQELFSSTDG

For `[N-]=[N+]=[N-]`, the Potency [1] was > 92 µM (inactive), the outcome [2] was “inactive” and the Potency [3] was “inactive”. The Potency [4] was “inactive”, the Potency [5] was 2.51 µM (active) and the Potency [6] was “inactive”. The Potency [7] was “inactive”, the Potency [8] was “inactive” and the Potency [9] was “inactive”. The Potency [10] was “inactive”, the Potency [11] was “inactive” and the Potency [12] was “inactive”. For the same compound, the max response [13] was -2.08%, the Potency [14] was “inactive” and the max response [15] was -3.73%. For the same compound, the activity change % (negative = inhibition) [16] was 7.76% (inactive), the outcome [17] was “inactive” and the max response [18] was 0.516% (inactive). The max response [19] was -8.68% (inactive).
With `N#C/C(N)=C(/N)C#N` the Potency [1] was > 92 µM (inactive), the outcome [2] was “inactive” and the Potency [3] was “inactive”. The Potency [4] was “inactive”, the Potency [20] was “inactive” and the Potency [5] was “inactive”. For the same compound, the Potency [6] was “inactive”, the Potency [7] was “inactive” and the Potency [8] was “inactive”. The Potency [9] was “inactive”, the Potency [10] was “inactive” and the Potency [11] was “inactive”. The Potency [12] was “inactive”, the max response [13] was -4.63% and the Potency [14] was “inactive”. The max response [15] was -2.22%, the activity change % (negative = inhibition) [16] was -2.94% (inactive) and the outcome [17] was “inactive”. For the same compound, the max response [19] was -1.96% (inactive).
In the case of `CCN(CC)N=O`, the Potency [1] is reported as > 92 µM (inactive), the outcome [2] is reported as “inactive” and the Potency [3] is reported as “inactive”. For the same compound, the Potency [4] was “inactive”, the Potency [20] was “inactive” and the Potency [5] was “inactive”. For the same compound, the Potency [6] was “inactive”, the Potency [7] was “inactive” and the Potency [8] was “inactive”. For the same compound, the Potency [9] was “inactive”, the Potency [10] was “inactive” and the Potency [11] was “inactive”. For the same compound, the Potency [12] was “inactive”, the max response [13] was -8.19% and the Potency [14] was “inactive”. The max response [15] was -3.04%, the outcome [17] was “inactive” and the max response [18] was 1.5% (inactive). The max response [19] was 3.34% (inactive).
For `O=NN1CCCCC1`, the Potency [1] was > 92 µM (inactive), the outcome [2] was “inactive” and the Potency [3] was “inactive”. The Potency [4] was “inactive”, the Potency [20] was “inactive” and the Potency [5] was “inactive”. The Potency [6] was “inactive”, the Potency [7] was “inactive” and the Potency [8] was “inactive”. The Potency [9] was “inactive”, the Potency [10] was “inactive” and the Potency [11] was “inactive”. The Potency [12] was “inactive”, the max response [13] was 5.16% and the Potency [14] was “inactive”. For the same compound, the max response [15] was -1.5%, the activity change % (negative = inhibition) [16] was 8.23% (inactive) and the outcome [17] was “inactive”. For the same compound, the max response [18] was -2.6% (inactive) and the max response [19] was -1.74% (inactive).
With `CSSC` the Potency [1] was > 92 µM (inactive), the outcome [2] was “inactive” and the Potency [3] was “inactive”. The Potency [4] was “inactive”, the Potency [20] was “inactive” and the Potency [5] was “inactive”. The Potency [6] was “inactive”, the Potency [7] was “inactive” and the Potency [8] was “inactive”. For the same compound, the Potency [9] was “inactive”, the Potency [10] was “inactive” and the Potency [11] was “inactive”. For the same compound, the Potency [12] was “inactive”, the max response [13] was 1.16% and the Potency [14] was “inactive”. The max response [15] was -12.8%, the activity change % (negative = inhibition) [16] was -18.7% (inactive) and the outcome [17] was “inactive”. For the same compound, the max response [18] was -1.5% (inactive) and the max response [19] was -2.6% (inactive).
